The supplement of paper PMC6555819

Assays:
Experiment in all cases: PBM binding z-score (relative to random genomic background probes); higher = stronger binding; sequences stand for … in GC…GCGATTGACAGCGTAGAATGAAGG
[1] = system: RARb homodimer (NR concentration 270 nM)
Procedure, shortened: (§1)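 Random background probes are the reference for binding z-scores. These scores derive from regression-normalized fluorescence on custom Agilent 4×180K protein-binding microarrays incubated 1 h with ligand-free nuclear receptor dimers. Binding was detected with antibodies against each partner (one per run).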

[2] = system: RARg:RXRa (NR concentration 270 nM, RXRa partner concentration 90 nM)
Procedure, shortened: as §1

[3] = system: RARg homodimer (NR concentration 270 nM)
Procedure, shortened: as §1

[4] = system: RXRa DBDmut IVT, anti-RXR (DBD mutation: RXRa K156A/R161A, NR concentration 90 nM)
Procedure, shortened: as §1

[5] = system: RXRa homodimer (NR concentration 180 nM)
Procedure, shortened: as §1

[6] = system: THRa:RXRa (NR concentration 90 nM, RXRa partner concentration 90 nM)
Procedure, shortened: as §1

[7] = system: THRa homodimer (NR concentration 90 nM)
Procedure, shortened: as §1

[8] = system: VDR:RXRa (NR concentration 270 nM, RXRa partner concentration 90 nM)
Procedure, shortened: as §1

[9] = system: VDR homodimer (NR concentration 270 nM)
Procedure, shortened: as §1

Sequence	PBM binding z-score [1]	PBM binding z-score [2]	PBM binding z-score [3]	PBM binding z-score [4]	PBM binding z-score [5]	PBM binding z-score [6]	PBM binding z-score [7]	PBM binding z-score [8]	PBM binding z-score [9]
TGACCAAGGTGAAAGGTCGTTGATGCACGCCTTG	2.49	4.18	2.09	0.0698	5.72	3.35	0.487	2.96	1.31
ATACCAAGGTGATCGTGAGGTCGTGGATACTAAC	1.77	2.71	0.919	0.217	2.04	3.62	2.99	2.84	1.78
TCTAGTTGGTCACGGAGATCACACACGACGGGTA	1.07	1.07	1.4	0.762	1.19	0.155	0.328	0.966	0.211
CGTCAAAGTTCAACTAAGGTAACGTCAAGCACGC	4.4	5.96	6.81	4.8	4.81	5.05	1.86	4.83	3.9
CCTACTGAGCCAAGGTCATTGATCAGTCAAAGCA	3.43	3.7	3.17	2.2	3.23	3.52	2.49	3.63	3.65
GCTAGGTGGTCAGTAAAAGGTCACACACCGGTCG	5.21	6.23	5.47	0.0546	5.57	3.55	1.73	4.22	2.03
TAGCCTAGTTCATGGGCCAGTATACCACGCGAAC	1.05	0.816	0.746	1.37	0.734	0.187	0.00574	0.685	1.42
CATACAGGGTCAGCTAGGCCAGAGCAGGGACGGC	3.07	4.3	4.47	1.32	4.21	3.18	0.613	3.75	0.954
GGAACGAGGGCATTCGTGTTGATAGCATGGCGAT	0.43	0.848	1.23	3.26	0.575	0.978	-0.391	1.6	1.87
CATTACGGGTCACGAGGTTATAGCACGACGAGCG	4.22	6.35	5.8	2.21	8.02	3.82	1.56	5.57	2.52
CCTAGTTCGTCAGGAGGTCACACACCGGATATGA	4.54	6.37	4.42	3.1	4.83	3.92	2.68	5.03	4.2
CTACCAAGGTGAACAAGGTCGTTGATTACTATTC	2.1	1.73	1.67	1.41	1.91	3.2	1.81	5.95	2.28
GCGACTGGGGCTTCAGCAGGTTACCATAACTTAA	0.521	-0.404	-0.463	-0.297	0.00147	0.733	-0.0641	-0.361	-0.284
ACTATTAGTTGAGACGAGGGCAAGCGATAGGTTG	1.06	0.352	0.635	0.63	0.484	2.28	0.357	0.29	0.593
CCTTACGAGTCACGAGGTTATAGCACGACGAGCG	1.11	1.27	1.04	0.554	1.8	1.9	1.19	1.7	1.26
CCTTACGGGTCAGTCCAGGTTATAGCATCGGAGT	2.69	3.23	3.53	0.751	2.55	4.66	0.627	2.9	1.12
GCTGCTAGGTCAGCTGATGGTCAGCTAAAGCTCG	2.88	3.97	4.38	0.423	0.813	1.83	-0.0581	-0.126	-1.09
CCTCGGTGGACAGAAGGTCAGAGCTGTCCGCTTT	2.87	2.3	1.99	-0.526	1.84	1.89	-0.379	0.609	-0.538
GCGACTGGGGCATTAGCAGGTTACCATAACTTAA	0.877	0.345	0.226	0.29	0.0797	0.892	0.101	-0.196	-0.236
TTACCAGGGTGAGCTGAGGTCGTTGATCCAACTC	1.24	1.08	0.39	-0.148	1.37	4.67	1.57	4.58	2.47
CCTCGGAGGACAGAAGGTCGGAGCTGTCCGCTTT	1.03	0.91	0.81	-0.0663	-0.268	0.396	-0.577	-0.398	-0.651
CCTAGTTGATCAAGGTCACACACGCTATAGGTAC	4.44	4.24	4.06	2.8	4.2	4.25	4.11	4.91	4.32
TCTTGTACATCAAAGGTTAAGAAAGCCGAAGCCT	1.84	1.84	1.06	1.09	2.7	1.48	-0.039	1.55	0.246
TATACAGGTTCAAAGGCCAGAGTACGAATGTCGA	1.82	2.45	1.79	4.01	3.63	1.25	-0.0522	–	4.75
